# Hits are enriched below; roughly 1.2% of the tested compounds scored in any of these assays.
# SKN-1 block – inhibitors of C. elegans SKN-1; inhibition, % at 21.8 µM; 360,000 tested, 0.49% active; C. elegans VP596 Pgst-4::GFP/RFP ratio, acrylamide-induced, 24 h;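 active = interference check ratio from 0.5 to 1.5 plus GFP to RFP signal ratio inhibition reaching or exceeding a fixed threshold, cut at about 30% in these data, passing the limit was not always enough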
# VLA-4 inh – inhibition in a human VLA-4 binding assay; P13612; VLA-4 expressing cells, ligand binding flow cytometry; inhibition, % (about 7 µM as worked out from the volumes in the protocol); 330,000 tested, 0.2% active; AID 2557; in the data active = inhibition above about 50%
# CR mimetic SO – caloric restriction mimetics inhibiting age-related superoxide in yeast | 330,000 tested, 0.18% active | superoxide response (% of plate mean), % at 10 µM | S. cerevisiae aged cells, superoxide DHE fluorescence; hits give low values;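 active = superoxide response under a set limit, about three screen SD below normal, cut at about 65% in these data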;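 also: yeast aged for seven days with compound at 30 °C before DHE staining; 100% = average MFI of all compound-treated wells on the plate with controls excluded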
# ABCB6 inh 2 – blocks the human ABCB6 transporter | K562-ABCB6 porphyrin accumulation, flow cytometry, 1 h; hits give low values | fluorescence ratio to DMSO, % at 10 µM | 360,000 tested, 0.19% active | Q9NP58;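 active = fluorescence ratio to DMSO below 75%, the collection mean minus 3 SD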;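 also: signal is porphyrin accumulated inside mitochondria; 100% equals median channel fluorescence of DMSO control wells; lower ratio means ABCB6 inhibition with less porphyrin fluorescence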
# Platelet DG rel – platelet dense granule release activity | human platelet-rich plasma, SFLLRN dense granule ATP release, luminescence | 300,000 tested, 0.22% active | inhibition, %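 (compounds screened at 7.5 µM in platelet-rich plasma)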 | AID 1663;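 active = mean replicate score, as percent of positive control, at or above 50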
# * = called active by the depositor; nt = no result given.
SMILES,SKN-1 block,VLA-4 inh,CR mimetic SO,ABCB6 inh 2,Platelet DG rel
CCc1ccc(O)c(N=Cc2ccccc2O)c1,9.8,-185.2,102.5,125.0,4.8
COC1=CC(=O)OC(c2ccc(C(F)(F)F)cc2)C1 (stereo unspecified),1.6,nt,nt,nt,nt
COC(=O)[C@@]12C[C@@H](CC(=O)NCCc3ccccc3OC)C(=O)N(Cc3cccc4ccccc34)C1=CCC(C)(C)C2,-4.0,nt,nt,nt,nt
Cn1cnnc1Sc1ccc(/C=C/C(=O)c2ccc(O)cc2)cc1[N+](=O)[O-],1.8,-0.7,94.7,100.0,6.0
Cc1nnsc1C(=O)NNc1ccc(C(C)(C)C)cc1,2.3,10.1,90.0,95.0,-2.7
CCOC(=O)c1c(-c2ccc(-c3ccccc3)cc2)csc1NC(=O)CNCCN(C)C,52.0*,22.8,81.7,100.0,-5.0
C/C(=N/OC(=O)c1ccc(C)cc1)c1cccs1,-2.0,8.4,84.5,85.0,59.1*
O=C(Nc1ccccc1)C(=O)Nc1ccc2c(c1)N(C(=O)C1CC1)CCC2,5.6,19.0,97.4,87.0,89.1*
O=C(CSc1ncnc2c1oc1ccccc12)Nc1ccccc1F,7.5,-14.1,100.3,101.0,-4.8
COc1ccccc1OCc1nnc(SCC(=O)N2CCCC2)o1,6.2,5.1,98.4,96.0,nt
COc1ccc(OC)c(S(=O)(=O)NCc2cccnc2)c1,1.4,3.4,105.3,102.0,2.5
Cc1cc(C)c(C(O)c2ncc(-c3ccccc3Cl)[nH]2)c(C)c1 (stereo unspecified),15.8,nt,nt,93.0,nt
CC(C)C1OC2(C)OC(=N)C1(C#N)C(C#N)(C#N)C2c1ccccc1 (stereo unspecified),42.1,8.4,97.3,112.0,-6.0
Cc1ccccc1C(=O)Nc1ccc2c(C#N)c3nc4ccccc4nc3n2c1,35.8*,-419.6,124.5,409.0,5.1
COc1ccc([C@H]2C[C@H](O)[C@@H](n3cc(COC(=O)c4ccccc4)nn3)CN2CC2CCCCC2)cc1,3.9,nt,nt,108.0,nt
O=C(C[n+]1ccc2ccccc2c1)Nc1cc(C(F)(F)F)ccc1Cl,-8.6,-19.8,58.6*,103.0,-4.5
Cc1cc(Br)cn2c(Cc3ccsc3)c(-c3ccccc3)nc12,36.5*,nt,nt,99.0,nt
COC(=O)[C@@]12C[C@@H](CC(=O)N3CCN(C(=O)c4ccco4)CC3)C(=O)N(Cc3cccc4ccccc34)C1=CCC(C)(C)C2,-2.1,nt,nt,nt,nt
COc1cccc(COc2cc3ccccc3nc2C)c1,44.6*,31.0,99.3,101.0,4.2
COc1ccc(C(O)c2nc(-c3cnn(C)c3)cs2)cc1 (stereo unspecified),3.9,nt,nt,95.0,nt
CCCc1cc2nnc(SCC(=O)N(C)C3CCCCC3)n2c(N)n1,43.5*,8.7,102.4,95.0,-2.4
OC[C@H]1O[C@@H](c2nc(-c3ccc(CN4CCOCC4)cc3)no2)[C@H](O)[C@@H](O)[C@H]1O,8.7,nt,nt,102.0,nt
C=CCNC(=O)/C(C#N)=C\c1cc(Cl)c(OCC)c(OC)c1,-4.8,6.5,63.1*,98.0,-3.3
OC[C@@H]1CN(Cc2ccncc2)C[C@H](n2cnc3c(NC4CCCC4)ncnc32)O1,10.6,nt,nt,99.0,nt
Cc1cccc(/C(N)=N/OC(=O)c2ccc3c(c2)OCO3)c1,2.0,21.2,107.1,104.0,64.2*
SMILES,SKN-1 block,VLA-4 inh,CR mimetic SO,ABCB6 inh 2,Platelet DG rel
CCc1nc2ccc(C(=O)NC3CCN(Cc4ccccc4)CC3)cn2c1N(C)Cc1cc2ccccc2s1,17.1,nt,nt,99.0,nt
COc1cccc2oc3ccc(C#Cc4ccccn4)cc3c(=O)c12,21.3,12.4,106.8,101.0,62.2*
CCN(C[C@H]1N[C@@](CC)(C(=O)OC)[C@H]2C(=O)N(Cc3ccccc3)C(=O)[C@@H]12)C(=O)COC,3.5,29.3,122.4,97.0,nt
CC1COCC(C)N1C(=O)c1cccnc1 (stereo unspecified),1.2,nt,nt,100.0,nt
Cc1ccc2ccccc2c1C(O)c1ncc(-c2ccccc2Cl)[nH]1 (stereo unspecified),-2.4,nt,nt,97.0,nt
CC(C)(C)N1C(=O)c2ccccc2NC(=O)C1C(=O)NCCc1ccccc1 (stereo unspecified),6.5,nt,nt,nt,nt
COc1cccc(CN(C)C(=O)c2ccc(S(=O)(=O)Nc3cccc(C)c3C)cc2)c1OC,-14.3,nt,nt,96.0,nt
Cc1cccc(C)c1NC(=O)C(c1ccccc1)N1CCC(c2ccccc2)CC1 (stereo unspecified),0.4,nt,nt,nt,nt
CC(=O)N1CCN(c2ccc(NCc3cccc4ccccc34)cc2)CC1,-3.7,9.8,101.2,98.0,-0.5
Cc1ccc(NS(=O)(=O)c2ccc3c(c2)n(C)c(=O)n3C)cc1,10.1,0.2,94.0,102.0,2.3
COc1ccc(C(=O)NCC(=O)OCC(=O)NC(=O)c2ccc(C(C)(C)C)cc2)cc1OC,-1.1,20.2,145.4,100.0,nt
Cc1ccc(NN2C(=O)C=C(c3ccc(Cl)cc3)C2=O)cc1,9.6,40.2,142.6,97.0,56.9*
COc1ccc(C2N=C(c3ccccc3)NO2)cc1OC (stereo unspecified),-4.8,-5.4,102.2,96.0,3.1
CC(C)(C)CC(=O)Nc1nnc(C(F)(F)F)s1,-4.5,-8.3,94.7,86.0,-0.9
Cc1cc(N2O[C@]34C=C[C@]25C[C@@H](O)CC[C@]5(C)C3CC[C@]2(C)[C@@H]([C@H](C)/C=C/[C@H](C)C(C)C)CC[C@H]24)no1 (stereo partly specified),-5.6,nt,56.9*,100.0,nt
CSc1ccc(-c2cc(=O)c3ccccc3o2)cc1,46.6*,-6.0,93.6,96.0,14.6
CCOc1cc(C)c(Cl)cc1S(=O)(=O)N1CCCC1,-20.6,28.2,107.3,97.0,-3.8
O=C(CSc1nnc(COc2ccc(Cl)cc2)o1)NC1CC2CCC1C2 (stereo unspecified),38.5*,-17.9,92.2,96.0,6.7
C=CCn1c(-c2ccccc2)ccc(C#N)c1=O,64.9*,-3.8,99.0,94.0,-7.9
Cc1cc(NC(=O)Cc2ccsc2)ccc1Br,62.7*,15.1,101.7,90.0,4.2
CCOc1ccc(-c2nc(-c3cccnc3)no2)cc1,53.3*,-0.3,104.5,88.0,11.6
COc1ccc(OC)c(N/C=C/C(=O)c2ccccc2)c1,20.1,7.4,92.5,105.0,83.2*
Cc1cc(C(F)(F)F)n2ncc(-c3ccc(F)cc3)c2n1,39.5*,9.0,87.0,94.0,4.1
Cc1ccc2ncnc(Nc3cccc([N+](=O)[O-])c3)c2c1,38.4*,-19.1,142.3,99.0,-7.3
Cc1ccc(C)c(S(=O)(=O)/N=C2\C=C(NS(=O)(=O)c3ccccc3)C(=O)c3ccccc32)c1,39.2*,-3.0,100.8,99.0,3.3
O=C(NCc1ccccc1)C(C1CC1)n1c(CSCCOc2ccccc2)nc2ccccc21 (stereo unspecified),-3.6,nt,nt,nt,nt
CS(=O)(=O)/C(C#N)=C/c1cccn1S(=O)(=O)c1cccc2ccccc12,2.8,nt,nt,101.0,nt
c1ccc(-c2nc(-c3ccncc3)no2)cc1,68.9*,-8.5,102.3,95.0,8.2
